Hits are enriched below; roughly 7.3% of the tested compounds scored in any of these assays.
NPC1 promoter act: qHTS Assay for NPC1 Promoter Activators | Huh7 NPC1 promoter luciferase reporter, 24 h | Potency, µM (doses to about 9.22 µM), inactives show at the top dose activation, hits mostly activators | actives 2.4% (n = 320,000); also: % of control where 0% means no effect; nearly all actives have a fitted effect of over 60% in size
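Stable NPC1-promoter luciferase Huh7 line; cpd (DMSO) 24 h, 37 °C, 5% CO2; Amplite luciferase reagent 10 min RT; luminescence readout. qHTS format.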
ELG1 genotox: qHTS screen for small molecules that induce genotoxicity in human embryonic kidney (HEK293T) cells expressing luciferase-tagged ELG1 | HEK293T ELG1-luciferase reporter, luminescence, 16 h | Potency, µM (highest dose often 46 µM), for the others: at the top dose activity change, positive = activation, hits mostly activators | actives 1.3% (n = 330,000); also: % of control where 0% means no effect; nearly all actives have a fitted effect of over 60% in size
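16 hr compound incubation (37 °C, 5% CO2) of HEK293T cells carrying luciferase-tagged ELG1; luciferase then measured by ONE-Glo luminescence after 30 min at RT.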
Rab9 promoter act: qHTS Assay for Rab9 Promoter Activators; Potency, µM (top dose mostly 9.22 µM), inactives show at the highest dose activation, negative = inhibition, actives largely listed as activators; actives 2.8% (n = 320,000); Huh7 Rab9 promoter-luciferase reporter, luminescence, 24 h; also: % of control where 0% means no effect; nearly all actives have a fitted effect of over 60% in size
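Measured in stably transfected Huh7 cells bearing a Rab9 promoter–luciferase construct: 24 h compound treatment at 37 °C, followed by luminescence detection.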
KinaseGlo FLuc: Counterscreen for Luciferase (Kinase-Glo TM) Inhibition. Luciferin 4-monooxygenase (Photuris pensylvanica), Q27757. Kinase-Glo luciferase, ATP luminescence, 8 min. Potency, µM (highest dose often 38.3 µM), for the others: top-dose activity change, negative = inhibition, actives largely listed as inhibitors. actives 0.28% (n = 200,000). AID 1379, 2008; also: % is scaled to controls: 0 for no effect and ±100 for the full control effect; nearly all actives have a fitted effect of over 60% in size
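Light output from Kinase-Glo luciferase with luciferin and 10 uM ATP in 50 mM imidazole pH 7.2, KCl, MgCl2, Tween 20, BSA; compound pin-delivered, 8-min ambient incubation, then luminescence read.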
FLuc modulator: qHTS profiling assay for firefly luciferase inhibitor/activator using purifed enzyme and Km concentrations of substrates (counterscreen for miR-21 project); actives 6.9% (n = 360,000); AID 588342, 2011; Potency, µM (series often up to 57.5 µM), without a hit: at the highest dose activity change, negative = inhibition, usual class: inhibitors; purified FLuc, Km substrates, luminescence inhibition; Luciferin 4-monooxygenase (Photinus pyralis), P08659;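 also: plate controls were vehicle for no effect and reference inhibitor for full effect; nearly all actives have a fitted effect of over 55% in size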
Target sequence (P08659 whole entry, looked up): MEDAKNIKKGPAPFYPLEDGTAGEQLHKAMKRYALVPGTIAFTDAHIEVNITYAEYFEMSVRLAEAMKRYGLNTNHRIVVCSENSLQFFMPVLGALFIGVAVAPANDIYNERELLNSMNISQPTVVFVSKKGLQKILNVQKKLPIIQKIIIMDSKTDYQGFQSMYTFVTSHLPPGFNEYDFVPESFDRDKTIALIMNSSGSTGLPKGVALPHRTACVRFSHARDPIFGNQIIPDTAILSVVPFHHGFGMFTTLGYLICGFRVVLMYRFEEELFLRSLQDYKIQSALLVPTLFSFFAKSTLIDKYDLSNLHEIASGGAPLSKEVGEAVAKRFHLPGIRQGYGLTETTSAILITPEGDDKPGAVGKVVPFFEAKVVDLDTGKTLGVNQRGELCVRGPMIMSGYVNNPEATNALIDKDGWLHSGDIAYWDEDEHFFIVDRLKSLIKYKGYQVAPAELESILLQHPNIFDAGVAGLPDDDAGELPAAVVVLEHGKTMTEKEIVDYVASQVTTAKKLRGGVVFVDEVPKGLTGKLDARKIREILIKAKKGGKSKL
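Biochemical qHTS of compounds, final roughly 60 µM downward over six points, against 10 nM purified firefly luciferase using Km concentrations of substrates (10 uM D-luciferin, 10 uM ATP) in Tris acetate pH 7.5 buffer; luminescence output.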
SMN2 splice enh: qHTS Assay for Enhancers of SMN2 Splice Variant Expression. HEK293 SMN2-luciferase splicing reporter, luminescence, 30-36 h. Potency, µM (top dose mostly 46.1 µM), for inactives: at the highest dose activity change, positive = activation, hits mostly activators. actives 2.8% (n = 210,000); also: % of control where 0% means no effect; nearly all actives have a fitted effect of over 55% in size
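HEK293 cells carry an SMN2 minigene-luciferase reporter in which exon 7 inclusion puts luciferase in frame. Cells were seeded at 2000 cells/well, attached for 10-12 hours, then exposed to compounds for 30-36 hours at 37C before ONE-Glo luminescence.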
The depositor's hits bear a star; ? = inconclusive; . = not tested or not shown; [ ] = another dose, or the depositor's remark. Calls follow the shape of the dose curve; as a rule, active = well fitted curve in the direction sought with a large enough effect; inconclusive = small, poorly fitted or top-dose-only effect, or another doubt; inactive = no such curve, though single readings can be large; an effect the other way counts as inactive or inconclusive. Potency is read from the fitted curve at half-maximal effect.

SMILES	NPC1 promoter act	ELG1 genotox	Rab9 promoter act	KinaseGlo FLuc	FLuc modulator	SMN2 splice enh
Cc1ccc(-n2ncc3c(N4CCCC4)ncnc32)c(C)c1	?	-7%	?	-2%	?	-17%
CCc1ccc(NC(=O)c2ccccc2Br)cc1	1.4µM*	-13%	2µM*	-7%	11µM*	13µM*
O=C(CNC(=O)c1ccccn1)N=Nc1c(O)[nH]c2ccccc12	0%	-1%	11%	.	15µM*	.
Cc1ccccc1C(=O)OCc1cc(=O)n2nc(C3CCCCC3)sc2n1	.	.	.	.	-15%	.
CC#CCN1c2ccccc2[C@]23C[C@@H](C(=O)OC)N(S(=O)(=O)c4ccc(C#N)cc4)C2=NC(C(=O)OC)=C(C(=O)OC)[C@H]13	.	.	.	-1%[7.66 µM]	.	9%[9.22 µM]
O=C(CSc1nnc2[nH]c(=O)cc(-c3ccccc3)n12)Nc1cc(C(F)(F)F)ccc1Cl	.	.	.	.	0.21µM*	.
COc1ccc(NC(=O)Nc2ccccc2F)cc1	0.56µM*	2.6µM*	0.45µM*	?	3.4µM*	11µM*
CN(C)S(=O)(=O)c1ccc(Cl)c(C(=O)Nc2nc3ccccc3[nH]2)c1	-3%	-1%	2%	1%	?	5%
Cc1cccn2cc(-c3ccc(F)cc3)nc12	1.1µM*	0.92µM*	1.8µM*	.	2.4µM*	.
COc1ccc(OCC(O)COc2ccc(C(=O)O)cc2)cc1 (stereo not drawn)	3%	3%	-3%	-5%	15µM*	10%
Cc1cc(/C=C(\C#N)C(=O)NCC2CCCO2)c(C)n1-c1ccc(Cl)cc1 (stereo not drawn)	?	1%	3.5µM*	.	4.3µM*	.
CC(=O)c1ccc(NC2OC(C)C(O)C(O)C2O)cc1 (stereo not drawn)	1%	7%	-5%	-3%	0%	?
Cc1ccn2c(=O)c(C(=O)NCCc3ccccc3)c(O)nc2c1	.	.	.	.	3%	6%
Cc1ccc2nc(-c3ccc(N4C(=O)CC(N5CCCC(C)C5)C4=O)cc3)sc2c1 (stereo not drawn)	.	.	.	2%	15µM*	17%
COc1ccc(-c2cc(C(=O)Nc3ccc4c(c3)OCO4)no2)cc1	1%	7%	-2%	.	2%	5%
CCOc1ccccc1CNC(=O)CN1C(=O)C2CCCCN2c2ccc(C(=O)N(C)C)cc21 (stereo not drawn)	.	.	.	.	4%	.
O=C(NCc1ccco1)/C(=C/C=C/c1ccccc1)NC(=O)c1ccco1	-1%	0%	10%	-4%	-14%	-12%
Cc1nc2cc(-c3cccc(F)c3)nn2c(C)c1CCC(=O)NC(C)CCc1ccco1 (stereo not drawn)	0%	-5%	-2%	-1%	15µM*	5%
c1ccc(SCc2nc(-c3ccccn3)no2)cc1	3.5µM*	18µM*	?	-2%	17µM*	11µM*
Cc1ccc(C(=O)/C=C/Nc2cccc(O)c2)cc1	28%	4.1µM*	?	?	0.38µM*	25µM*
COc1ccc(-c2nnc(SCC(=O)NC3CCCC3)nc2-c2ccc(OC)c(OC)c2)cc1OC	.	.	.	.	-2%	.
CCOc1cc(/C=C2/C(=N)N3C(=NC2=O)SN=C3S(=O)(=O)CC)ccc1OC(=O)c1ccco1	3%	3%	-1%	.	-21%	.
COc1ccc(-c2cc3ccc(OCC(C)=O)cc3oc2=O)cc1	1.3µM*	?	1µM*	.	1.9µM*	.
CCC(=O)c1ccc(OCC(=O)Nc2nn3cnnc3s2)cc1	3%	7%	1%	-1%	27µM*	-3%
O=C(CN1C(=O)c2ccccc2S1(=O)=O)N1CCCCC1	?	16µM*	2.5µM*	.	2%	.
COc1ccc(NC(=O)c2cccs2)cc1OC	20%	23µM*	24%	0%	?	.
O=C(NCCc1ccccc1)c1ccc(Cn2c(SCc3cccc(F)c3)nc3cccnc32)cc1	5%	.	-2%	.	-10%	.
Cc1nc2c(oc3ccccc32)c(=O)o1	-2%	?	2%	-4%	21µM*	17%
CC(C)CC(=O)Nc1ccc2oc(-c3cccnc3)nc2c1	?	?	?	-5%	13µM*	?

Screening data (PubChem BioAssay)
